Screening results (PubChem BioAssay)
esBAF inh: inhibitors of esBAF chromatin remodeling in mouse ES cells. actives 2% (n = 350,000). reporter increase, % at 12.5 µM. Bmi1-luciferase knock-in reporter, 24 h; 100% = twice the neutral-well signal; in the data active = activation above about 40%; inconclusive = no clear call, values can overlap the other calls;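 note: 0% = median of the plate's neutral control wells and 100% = double that signal; a rise in the Bmi1 reporter signal indicates esBAF inhibition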
HSF1 inh: HSF1 inhibition; actives 0.77% (n = 300,000); NIH3T3-HGL HSE-luciferase, MG132-induced, luminescence 8 h; stronger effect = lower value; activity change, negative = inhibition, % at 7.5 µM (by protocol); AID 2098;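 active = more than half of replicate wells show activity change below -50%, luminescence cut by over half; inconclusive = some wells, but at most half, below -50%; inactive = no replicate well below -50%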;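 note: luciferase reports HSF-1 transcriptional activity via heat shock element; 0% = median of DMSO wells and -100% = zero luminescence signal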
HSF1 activator: increases HSF-1 driven luciferase reporter signal; NIH3T3-HGL HSF-1 luciferase reporter, MG132, 8 h; 100% = twice DMSO control signal; actives 1.7% (n = 300,000); AID 504408; activation, % at 9 µM;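 active = mean replicate activation of at least 50% with a set share of replicates each reaching 50%; inconclusive = only one of those two conditions met; inactive = mean below 50% and too few replicates reaching it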;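 note: 0% = median of the neutral control wells and 100% = twice that signal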
Vif imaging: HIV Vif inhibition | AID 602346 | actives 0.35% (n = 340,000) | HEK293T cells, Vif self-association by quenched fluorescence, imaging, 24 h | inhibition, % at 7.49 µM; in the data active = inhibition above about 50%, passing the limit was not always enough; inconclusive = no clear call, values can overlap the other calls; inactive = below about 31%
Active calls of the source: *; ? = inconclusive; . = not tested or not shown. An excerpt weighted towards active compounds, which were near 3.4% of everything screened.

SMILES	esBAF inh	HSF1 inh	HSF1 activator	Vif imaging
COc1cccc(OC)c1C(=O)Nc1ccc2c(c1)Cc1ccccc1-2	.	29	27	-12
CCC(CC)COC(=O)C1=C(C)NC(=O)NC1c1ccc(OC)cc1 (centres undefined)	5	5	16	-2
CCN1/C(=C\C=C(C(C)=O)C(C)=O)Sc2ccccc21	.	1	11	5
Cn1cc(C=O)c(-c2ccc3c(c2)OCCCO3)n1	29	42	89*	9
CCN(C[C@@H]1N[C@H](CO)[C@H]1c1ccc(-c2cccc(C#N)c2)cc1)C(=O)COC	-6	.	.	.
COC(=O)C1=C(C)N(CCCC(=O)O)C(=O)NC1c1ccccc1Cl (centres undefined)	3	-64*	-72	.
COc1ccccc1C(=O)Nc1cc(Cl)ccc1O	10	19	65*	-2
C=C(C(=O)c1ccccc1)C(c1ccccc1)C(C)C(=O)c1ccccc1 (centres undefined)	.	47	62*	2
COc1ccc(CCN(C)CCc2ccc(OC)c(OC)c2)cc1OC	7	-2	-3	-3
Fc1ccccc1NC(=S)NCCc1ccccc1	49*	10	8	4
C[C@H](CO)N1C[C@H](C)[C@H](CN(C)S(=O)(=O)c2cccs2)Oc2ccc(NS(=O)(=O)c3cccs3)cc2C1=O	1	.	.	.
O=C(O)C(O)Cc1c[nH]c2ccccc12 (centres undefined)	14	.	.	-3
COCC#Cc1cnc2c(c1)C(=O)N([C@H](C)CO)C[C@@H](C)[C@H](CN(C)Cc1ccc(-c3ccccc3)cc1)O2	-2	.	.	.
C[C@@H]1CN([C@H](C)CO)C(=O)c2cc(NC(=O)c3ccncc3)ccc2O[C@@H]1CN(C)C(=O)Nc1ccc2c(c1)OCO2	2	.	.	.
O=C(/C=C/Nc1ccccc1Br)c1ccccn1	.	-61*	-66	2
COc1cccc(NC(=O)N[C@@H]2C=C[C@@H](CC(=O)N3CCN(C)CC3)O[C@H]2CO)c1	-1	.	.	.
c1ccc(-c2ccc(-c3ccccc3)[nH]2)cc1	72*	.	.	10
Cc1ccc(NC(=O)[C@@H](CC(C)C)NC(=O)[C@@H]2Cc3ccccc3CN2)cc1	29	-3	10	-7
CCOC(=O)C1(CCOc2ccccc2)CCN(Cc2cccc(F)c2)CC1	-5	2	1	5
COC(=O)c1cnc(N2CCCN(S(=O)(=O)c3ccc(C(F)(F)F)cc3)CC2)nc1C(F)(F)F	.	15	53*	-2
C=CCNc1nc(Nc2ccccc2F)nc(OCC)n1	85*	23	42	-21
O=C(N=C1SCC(=O)N1c1ccccc1Cl)c1ccco1	23	25	12	.
OC(c1ccccc1)c1ncc(-c2ccc(Cl)cc2)[nH]1 (centres undefined)	47*	.	.	-4
CCOC(=O)/C(C#N)=C1/C=CN(c2ccccc2)C=N1	37	6	-5	-13
Fc1ccc(C2N(c3ccccc3)C(=S)N3CCCN23)cc1 (centres undefined)	1	-8	-7	-3
SMILES	esBAF inh	HSF1 inh	HSF1 activator	Vif imaging
CN1C(=O)c2cc(NC(=O)C3CCCCC3)ccc2OC[C@H]2O[C@H](CC(=O)NCc3ccccc3F)CC[C@H]21	11	.	.	.
CCn1c(SCC(=O)c2ccccc2)nnc1-c1cnccn1	50*	13	8	-18
COc1ccc(C(=O)/C=C/c2cccc(OCc3ccccc3)c2)cc1CSCC(=O)O	-6	13	23	0
OCC1OC(n2cnc3c(NCc4ccco4)ncnc32)C(O)C1O (centres undefined)	.	.	.	54*
Clc1ccccc1Nc1nc(-c2ccncc2)nc2ccccc12	-4	-7	-17	-5
CCOC(=O)Cc1csc(SCC(=O)Nc2cccc(C#N)c2)n1	2	0	-3	0
COc1cccc(/C=N/NC(=O)c2cccs2)c1	25	15	63*	-11
COc1ccc(CCNC(=O)c2ccc3c(c2)OCCO3)cc1	.	12	31	-2
COc1cccc(/C=C2\SC(N3CCC(C)CC3)=NC2=O)c1OC	7	14	1	-21
O=C(CCN1CCCCC1)N[C@H]1CC[C@H](CC(=O)N2CCC(Cc3ccccc3)CC2)O[C@@H]1CO	4	.	.	.
CCOC(=O)c1snc(C(=O)NC2CCCCC2)c1N	60*	32	61*	3
Oc1ccc(Nc2nc3ccccc3nc2Nc2ccc(O)cc2)cc1	12	-86*	-86	9
Cc1ccnc(N2CCCC(C(=O)Nc3ccc(C)c(C)c3)C2)n1 (centres undefined)	12	25	60*	-10
C[C@H](CO)N1C[C@H](C)[C@H](CN(C)CC2CC2)Oc2cc(C#CC3CC3)ccc2S1(=O)=O	8	.	.	.
O=C(N[C@H]1CC[C@@H](CCn2cc(C3CC3)nn2)O[C@H]1CO)c1cccnc1	3	.	.	.
O=C(N/N=C/c1ccsc1)c1ccc2c(c1)OCO2	49*	.	.	-2
COc1ccc(-c2nc(CS(=O)CC(=O)NC3CCC(C)CC3)c(C)o2)cc1OC (centres undefined)	77*	-6	-6	-1
Cc1cc(NC2CCCC2)n2ncc(-c3ccccc3)c2n1	-45	-67*	-74	-2
CC1(C)Cc2c(sc3nc(C4CC4)n(N)c(=O)c23)CO1	.	-60*	-71	21
COc1ccc(/C(C)=N/OC/C(O)=C(\C#N)c2nc3ccccc3[nH]2)cc1OC	.	-17	-24	-1
Cc1cc(C(=O)Nc2cccc3c2O[C@@H](CN(C)Cc2ccc(Oc4ccccc4)cc2)[C@H](C)CN([C@@H](C)CO)C3=O)n(C)n1	-8	.	.	.
c1ccc(-n2nnnc2Oc2ccc(-c3nnco3)cc2)cc1	4	-70*	-75	-6
CCn1c(CNC(=O)c2ccccc2F)nnc1SCC(=O)NC1CCCCC1	3	-4	0	-15
Cc1ccc(Nc2nc(CSc3nnnn3C)cs2)cc1	61*	18	27	-18
C[C@H](CO)N1C[C@H](C)[C@@H](CN(C)C(=O)Nc2cccc3ccccc23)OCCCC[C@H](C)Oc2ccc(NC(=O)c3ccncc3)cc2C1=O	-5	.	.	.
SMILES	esBAF inh	HSF1 inh	HSF1 activator	Vif imaging
Cc1ccc(O)c(-c2cc(-c3cccc(Br)c3)n[nH]2)c1	10	44	67*	2
CCOC(=O)C1(Cc2cccc(Cl)c2)CCCN(C(=O)c2c(CC)noc2C)C1 (centres undefined)	20	13	-7	-1
Cc1cc(/C=C(\C#N)C(=O)Nc2ccccc2)c(C)n1-c1cccnc1	.	23	58*	2
O=C(Nc1ccc2c(c1)Cc1ccccc1-2)c1cccnc1	64*	28	39	-4
CCOC(=O)c1ccc(N/C=C/C(=O)c2ccc(OC)c(OC)c2)cc1	12	-35	-43	2
COc1ccccc1Nc1nc(-c2cccc([N+](=O)[O-])c2)cs1	.	-2	14	-6
COc1ccc(C)c2sc(=NC(=O)c3ccc(C(C)=O)cc3)n(C)c12	.	-18	-22	-3
Cc1ccc(S(=O)(=O)N2c3ccccc3OCC2c2ccccc2)cc1 (centres undefined)	10	5	56*	-10
CCC(C)(C)NC(=O)C(c1cccc(OC)c1OC)N(Cc1ccc(OC)cc1)C(=O)CCC(=O)Nc1cc(C)on1 (centres undefined)	0	28	60*	2
CCOC(=O)Cc1csc(SCC(=O)Nc2cccc(Cl)c2)n1	-11	19	58*	-1
